Data reported in PubChem BioAssay (EPA / NIEHS).
The source made the active and inactive calls. Rule for the calls: active = hit-call score of the fitted dose curve at least 0.9, where 1 is the maximum; inactive = score below 0.9.

Tests used:
Settings in all cases: mRNA level, 48 h; actives raise or lower the signal
[1] = read-out: Bcl-2 (BAD) gene, BAD (gene 572); assay: LTEA_HepaRG_BAD: Life Technologies and Expression Analysis (LTEA) Assay for Bcl-2 (BAD) gene using HepaRG (AID 2283469)
Method in brief: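 HepaRG, 48 h exposure, 8-pt half-log curve from 100 uM in 0.5% DMSO, duplicates. Readout: TaqMan qRT-PCR for BAD mRNA, housekeeping-normalised (ACTB/GAPDH/POLR2A); gain or loss fitted against DMSO baseline.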

[2] = read-out: Bcl-2 (BAX) gene, BAX (gene 581); assay: LTEA_HepaRG_BAX: Life Technologies and Expression Analysis (LTEA) Assay for Bcl-2 (BAX) gene using HepaRG (AID 2283470)
Method in brief: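 qRT-PCR read-out of BAX mRNA, normalized to three housekeeping genes, after 48 h chemical exposure of human HepaRG cells in serum-free induction medium; eight-point half-log series, top 100 uM, 0.5% DMSO vehicle; bidirectional fit versus DMSO.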

[3] = read-out: adenosine kinase (ADK) gene, ADK (gene 132); assay: LTEA_HepaRG_ADK: Life Technologies and Expression Analysis (LTEA) Assay for adenosine kinase (ADK) gene using HepaRG (AID 2283471)
Method in brief: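 ADK expression quantified by qRT-PCR, normalised to three housekeeping genes, after 48 h exposure of HepaRG cells to eight concentrations (top 100 uM, half-log steps, duplicate, 0.5% DMSO). Up- or down-regulation fitted relative to vehicle.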

[4] = read-out: Alpha-fetoprotein (AFP) gene, AFP (gene 174); assay: LTEA_HepaRG_AFP: Life Technologies and Expression Analysis (LTEA) Assay for Alpha-fetoprotein (AFP) gene using HepaRG (AID 2283472)
Method in brief: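 qRT-PCR (Fluidigm TaqMan) readout of AFP transcript, normalized to three housekeeping genes, fitted bidirectionally against 0.5% DMSO baseline. HepaRG cells received chemicals for 48 h in serum-free induction medium, top concentration 100 uM, half-log steps.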

[5] = read-out: BCL2L11 (gene 10018); assay: LTEA_HepaRG_BCL2L11: Life Technologies and Expression Analysis (LTEA) Assay for Bcl-2 (BCL2L11) gene using HepaRG (AID 2283473)
Method in brief: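 BCL2L11 transcript levels are measured by Fluidigm qRT-PCR, normalized to three housekeeping genes. HepaRG cultures were plated 48 h, then treated 48 h with test chemical (top 100 uM, half-log, 0.5% DMSO vehicle); curves were fitted bidirectionally against DMSO.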

[6] = read-out: Apolipoprotein A-V (APOA5) gene, APOA5 (gene 116519); assay: LTEA_HepaRG_APOA5: Life Technologies and Expression Analysis (LTEA) Assay for Apolipoprotein A-V (APOA5) gene using HepaRG (AID 2283474)
Method in brief: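 APOA5 transcript levels were quantified by qRT-PCR, normalized to three housekeeping genes, after 48 h chemical treatment of HepaRG cells (8 points, 100 uM maximum, half-log steps, 0.5% DMSO). Curves fitted in both directions against vehicle.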

[7] = read-out: Apoptosis regulator Bcl-2 (Homo sapiens) (UniProt P10415); assay: LTEA_HepaRG_BCL2: Life Technologies and Expression Analysis (LTEA) Assay for Bcl-2 gene using HepaRG (AID 2283475)
Method in brief: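 qRT-PCR read-out (Fluidigm TaqMan) of BCL2 transcript, normalised to three housekeeping genes, after 48 h chemical exposure of HepaRG cells; 8-point half-log series, top 100 uM, 0.5% DMSO vehicle. Gain or loss of signal fitted relative to DMSO baseline.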

[8] = read-out: Bcl-2 (BID) gene, BID (gene 637); assay: LTEA_HepaRG_BID: Life Technologies and Expression Analysis (LTEA) Assay for Bcl-2 (BID) gene using HepaRG (AID 2283476)
Method in brief: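 HepaRG, 48 h exposure, 8-pt half-log series, top 100 uM, 0.5% DMSO vehicle, duplicates. Readout: BID mRNA by TaqMan qRT-PCR; housekeeping-normalized; bidirectional curve fit vs DMSO baseline.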

[9] = read-out: Caspase-3 (Homo sapiens) (UniProt P42574); assay: LTEA_HepaRG_CASP3: Life Technologies and Expression Analysis (LTEA) Assay for cysteine-aspartic acid protease (CASP3) using HepaRG (AID 2283477)
Method in brief: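 Expression of CASP3 was quantified by TaqMan qRT-PCR against three housekeeping genes (ACTB, GAPDH, POLR2A), bidirectionally versus 0.5% DMSO. HepaRG cultures received compounds in duplicate, top 100 uM with half-log steps, for 48 h in serum-free induction medium.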

[10] = read-out: Cytochrome P450 (CYP24A1), CYP24A1 (gene 1591); assay: LTEA_HepaRG_CYP24A1: Life Technologies and Expression Analysis (LTEA) Assay for Cytochrome P450 (CYP24A1) using HepaRG (AID 2283478)
Method in brief: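 mRNA of CYP24A1 quantified by TaqMan qRT-PCR (ACTB/GAPDH/POLR2A normalization) after 48 h chemical exposure of HepaRG cells, top concentration 100 uM, half-log steps, 0.5% DMSO vehicle, duplicates. Curves fitted bidirectionally against DMSO baseline.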

[11] = read-out: Cytochrome P450 (CYP1A2), CYP1A2 (gene 1544); assay: LTEA_HepaRG_CYP1A2: Life Technologies and Expression Analysis (LTEA) Assay for Cytochrome P450 (CYP1A2) using HepaRG (AID 2283479)
Method in brief: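 CYP1A2 transcript measured by TaqMan qRT-PCR against three housekeeping genes after 48-hour chemical exposure of HepaRG cells. Eight-point half-log series topping at 100 uM in 0.5% DMSO, duplicates; gain or loss fitted relative to vehicle.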

[12] = read-out: Cytochrome P450 2C19 (Homo sapiens) (UniProt P33261); assay: LTEA_HepaRG_CYP2C19: Life Technologies and Expression Analysis (LTEA) Assay for CYP2C19 using HepaRG (AID 2283482)
Method in brief: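 CYP2C19 transcript levels by qRT-PCR, normalized to three housekeeping genes, in HepaRG cells after 48 h chemical exposure. Eight-point half-log series topping at 100 uM, 0.5% DMSO vehicle. Increases and decreases both fitted against DMSO.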

[13] = read-out: CYP2C8 (gene 1558); assay: LTEA_HepaRG_CYP2C8: Life Technologies and Expression Analysis (LTEA) Assay for CYP2C8 using HepaRG (AID 2283483)
Method in brief: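 HepaRG (human liver line), 48 h chemical exposure, 8-pt half-log series from 100 uM, 0.5% DMSO vehicle. Readout: CYP2C8 transcript by qRT-PCR, housekeeping-normalized. Bidirectional fit vs DMSO baseline.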

[14] = read-out: CYP2E1 (gene 1571); assay: LTEA_HepaRG_CYP2E1: Life Technologies and Expression Analysis (LTEA) Assay for CYP2E1 using HepaRG (AID 2283485)
Method in brief: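 CYP2E1 transcript was measured by TaqMan qRT-PCR in human HepaRG cultures after 48 h chemical exposure (top 100 uM, half-log steps, 0.5% DMSO vehicle). Housekeeping-gene normalization; gain or loss fitted relative to DMSO baseline.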

[15] = read-out: CYP4A11 (gene 1579); assay: LTEA_HepaRG_CYP4A11: Life Technologies and Expression Analysis (LTEA) Assay for CYP4A11 using HepaRG (AID 2283486)
Method in brief: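 Readout is CYP4A11 transcript level by qRT-PCR, normalized to three housekeeping genes and fitted bidirectionally against 0.5% DMSO. Human HepaRG cells were treated 48 h, in duplicate, with an 8-point half-log series topping at 100 uM.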

[16] = read-out: Cytochrome P450 3A4 (Homo sapiens) (UniProt P08684); assay: LTEA_HepaRG_CYP3A4: Life Technologies and Expression Analysis (LTEA) Assay for CYP3A4 using HepaRG (AID 2283487)
Method in brief: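 Differentiated HepaRG cells, plated 48 h, then dosed 48 h in serum-free induction medium with 0.5% DMSO, 8 half-log concentrations up to 100 uM, duplicate. CYP3A4 mRNA by qRT-PCR, normalized to ACTB/GAPDH/POLR2A; bidirectional fit versus DMSO.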

[17] = read-out: DNA damage-inducible transcript 3 (DDIT3), DDIT3 (gene 1649); assay: LTEA_HepaRG_DDIT3: Life Technologies and Expression Analysis (LTEA) Assay for DNA damage-inducible transcript 3 (DDIT3) using HepaRG (AID 2283488)
Method in brief: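 qRT-PCR readout (Fluidigm TaqMan), housekeeping-normalized to ACTB, GAPDH, POLR2A. HepaRG cells, 48 h exposure, 8-point half-log series from 100 uM in 0.5% DMSO, duplicates. Gain or loss of signal fitted against DMSO baseline.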

[18] = read-out: CYP2C9 (gene 1559); assay: LTEA_HepaRG_CYP2C9: Life Technologies and Expression Analysis (LTEA) Assay for CYP2C9 using HepaRG (AID 2283484)
Method in brief: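 HepaRG, 48 h dosing, 8-pt half-log series, top 100 uM, 0.5% DMSO vehicle. Read-out: CYP2C9 transcript by TaqMan qRT-PCR, housekeeping-normalized (ACTB/GAPDH/POLR2A). Gain or loss fitted vs DMSO baseline.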

[19] = read-out: cysteine-aspartic acid protease (CASP8), CASP8 (gene 841); assay: LTEA_HepaRG_CASP8: Life Technologies and Expression Analysis (LTEA) Assay for cysteine-aspartic acid protease (CASP8) using HepaRG (AID 2283480)
Method in brief: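 qRT-PCR readout of CASP8 mRNA, normalized to three housekeeping genes, after 48 h chemical exposure of HepaRG cells; 8-point half-log series, top 100 uM, 0.5% DMSO vehicle. Bidirectional curve fitting against DMSO baseline.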

[20] = read-out: Cytochrome P450 (CYP2B6), CYP2B6 (gene 1555); assay: LTEA_HepaRG_CYP2B6: Life Technologies and Expression Analysis (LTEA) Assay for Cytochrome P450 (CYP2B6) using HepaRG (AID 2283481)
Method in brief: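 CYP2B6 transcript level quantified by qRT-PCR against three housekeeping genes, fitted bidirectionally relative to DMSO. HepaRG cultures received chemicals for 48 h, 8-point half-log series from 100 uM in 0.5% DMSO, duplicate wells, serum-free induction medium.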

Measured: outcome

Sequence of Cytochrome P450 2C19 (Homo sapiens) (P33261 whole entry, looked up): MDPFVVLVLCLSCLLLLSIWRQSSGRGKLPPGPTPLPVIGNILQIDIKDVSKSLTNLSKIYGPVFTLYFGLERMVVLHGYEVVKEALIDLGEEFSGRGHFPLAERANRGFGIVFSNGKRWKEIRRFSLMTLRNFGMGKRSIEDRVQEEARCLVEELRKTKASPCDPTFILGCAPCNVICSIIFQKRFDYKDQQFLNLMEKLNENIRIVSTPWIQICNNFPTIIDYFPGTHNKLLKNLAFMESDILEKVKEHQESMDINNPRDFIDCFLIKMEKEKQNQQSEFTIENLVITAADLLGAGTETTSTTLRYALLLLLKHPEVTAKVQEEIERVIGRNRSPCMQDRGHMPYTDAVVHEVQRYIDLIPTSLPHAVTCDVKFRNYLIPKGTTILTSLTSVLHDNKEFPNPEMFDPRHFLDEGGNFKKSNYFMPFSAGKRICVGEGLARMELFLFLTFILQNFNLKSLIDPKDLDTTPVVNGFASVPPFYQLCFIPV
Sequence of Apoptosis regulator Bcl-2 (Homo sapiens) (P10415 whole entry, looked up): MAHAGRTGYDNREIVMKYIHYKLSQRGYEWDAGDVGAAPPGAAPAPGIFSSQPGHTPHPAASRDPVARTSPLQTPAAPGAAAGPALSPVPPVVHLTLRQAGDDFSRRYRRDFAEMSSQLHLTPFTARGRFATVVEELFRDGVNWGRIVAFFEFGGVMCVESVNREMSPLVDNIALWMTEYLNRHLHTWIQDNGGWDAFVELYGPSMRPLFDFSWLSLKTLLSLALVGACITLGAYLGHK
Sequence of Caspase-3 (Homo sapiens) (P42574 whole entry, looked up): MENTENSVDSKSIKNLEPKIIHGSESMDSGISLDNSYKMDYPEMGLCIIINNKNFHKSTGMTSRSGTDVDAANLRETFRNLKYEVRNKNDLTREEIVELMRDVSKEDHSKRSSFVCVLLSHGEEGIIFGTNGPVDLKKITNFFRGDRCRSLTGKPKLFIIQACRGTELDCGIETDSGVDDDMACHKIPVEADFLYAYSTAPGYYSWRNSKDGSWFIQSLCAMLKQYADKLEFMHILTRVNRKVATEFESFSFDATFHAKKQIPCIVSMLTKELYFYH
Sequence of Cytochrome P450 3A4 (Homo sapiens) (P08684 whole entry, looked up): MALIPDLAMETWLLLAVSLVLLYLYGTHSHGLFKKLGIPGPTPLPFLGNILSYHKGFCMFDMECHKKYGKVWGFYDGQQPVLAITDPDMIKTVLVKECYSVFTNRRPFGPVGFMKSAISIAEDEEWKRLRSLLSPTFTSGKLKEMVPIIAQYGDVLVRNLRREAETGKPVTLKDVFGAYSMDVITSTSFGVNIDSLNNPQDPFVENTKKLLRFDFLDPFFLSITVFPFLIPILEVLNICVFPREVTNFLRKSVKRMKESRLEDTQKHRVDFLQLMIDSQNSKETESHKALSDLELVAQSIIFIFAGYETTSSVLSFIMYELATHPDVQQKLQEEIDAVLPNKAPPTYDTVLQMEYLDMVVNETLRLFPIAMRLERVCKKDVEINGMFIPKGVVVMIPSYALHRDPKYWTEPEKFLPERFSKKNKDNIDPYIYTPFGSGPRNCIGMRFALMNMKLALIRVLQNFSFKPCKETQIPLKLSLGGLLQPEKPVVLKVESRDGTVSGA

Cc1cccc(C)c1O
not listed: [18] | [19] | [20]
inactive: all other assays above

COCCOC[C@H](CC1(C(=O)NC2CCC(C(=O)O)CC2)CCCC1)C(=O)Oc1ccc2c(c1)CCC2 (some centres not stated)
not listed: [19] | [20]
inactive: all other assays above

CCCCCCCCCCC
not listed: [9] | [18]
inactive: all other assays above

CCCCOC(=O)CCCCCCCCC(=O)OCCCC
not listed: [5]
inactive: all other assays above
